Source: PubChem BioAssay
Hits are enriched below; roughly 12% of the tested compounds scored in any of these assays.
L major viab: reduces viability of Leishmania major promastigotes. 9% of 200,000 active. inhibition, % at 10 µM. resazurin fluorescence viability; in the data active = inhibition above about 50%;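 note: promastigotes grown with compound for 44 hours at 28 °C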
WT yeast gro inh: growth inhibition of WT yeast, mitochondrial fusion screen; mitochondrial fusion phenotypic screen, WT strain; inhibition, % at 10 µM; 2.1% of 190,000 active; in the data active = inhibition above about 58%; tested in S. cerevisiae
CHOP inh: inhibitors of CHOP induction in ER stress response; CHO-K1 CHOP-promoter luciferase, tunicamycin-induced, 15-18 h; inhibition, % at 10 µM; 3.8% of 220,000 active; AID 2732;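 active = compounds that reduced the stress-induced luciferase reporter signal by more than about 70% of percent inhibition, limit read from the data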;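 note: 0% = tunicamycin plus vehicle and 100% = wells without tunicamycin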
Arbovirus inh: arbovirus infection inhibition. inhibition, % at 10 µM. arbovirus infection cell-based antiviral screen. 0.37% of 200,000 active. AID 1251; in the data active = inhibition above about 30%
* = called active by the depositor.

Screening COc1ccc(NC(=O)c2cc([N+](=O)[O-])ccc2O)cc1 returned L major viab 2.9, WT yeast gro inh 17.5, CHOP inh 75.0* and Arbovirus inh -7.6.
COc1ccccc1N1CCN(C(c2cccs2)C(C)NC(=O)c2ccncc2)CC1 (stereo not given) was read as CHOP inh 6.0.
Cc1ccc(-c2c[n+]3c(n2-c2ccccc2)CCC3)cc1 was read as CHOP inh 13.8.
O=C(Nc1ccc(Cl)cc1)N1CCCC1 was read as L major viab 96.0*, WT yeast gro inh 22.1, CHOP inh 44.9 and Arbovirus inh -4.1.
Screening CCn1c(N2CCN(C(=O)C34CC5CC(CC(C5)C3)C4)CC2)nc2ccccc21 returned L major viab 30.8, WT yeast gro inh 0.5, CHOP inh 12.0 and Arbovirus inh -10.2.
CC(C)NC(=O)c1cc(-c2ccco2)nn1-c1ccc(Cl)cc1 was read as L major viab 50.2*, WT yeast gro inh -2.4 and Arbovirus inh -6.7.
Screening Brc1ccc(OCc2ccccc2)c(CNCc2ccncc2)c1 returned L major viab 93.7*, WT yeast gro inh 43.9, CHOP inh 40.0 and Arbovirus inh -6.9.
Clc1ccc(/C=C/c2nc3ccccc3[nH]2)c(Cl)c1 was read as L major viab 36.8, WT yeast gro inh 8.9, CHOP inh 62.5 and Arbovirus inh -24.9.
For Cc1cccc(NC(=O)c2ccc([N+](=O)[O-])o2)n1 the results were L major viab 96.4*, WT yeast gro inh 4.1, CHOP inh -34.0 and Arbovirus inh -14.8.
Screening COc1ccc2cc3c(N)nn(C(=O)C4CCC(C(C)(C)C)CC4)c3nc2c1 (stereo not given) returned L major viab 35.3, WT yeast gro inh 91.6*, CHOP inh 67.0 and Arbovirus inh -33.2.
For CCN(CC)S(=O)(=O)c1cccc(C(=O)Nc2cc(C)cc(C)c2)c1 the results were L major viab 43.6, WT yeast gro inh 0.4, CHOP inh 10.2 and Arbovirus inh -27.4.
OCCCN1CCN(CCOc2ccccc2-c2ccccc2)CC1 was read as L major viab 1.3, WT yeast gro inh 0.4, CHOP inh -6.4 and Arbovirus inh -6.7.
COc1ccccc1-c1c(C)[nH]n2c(=O)c(Cc3ccccc3)c(C)nc12 was read as L major viab 14.8, WT yeast gro inh 4.8, CHOP inh 13.0 and Arbovirus inh 2.1.
`Cn1nnnc1SC(C(=O)Nc1cccc(C(F)(F)F)c1)c1ccccc1` (stereo not given) gave L major viab 61.5*, WT yeast gro inh 15.3, CHOP inh 55.5 and Arbovirus inh 9.8.
Cc1ccc2[nH]c(=O)c(C(c3nnnn3CCc3ccccc3)N3CCOCC3)cc2c1 (stereo not given) was read as L major viab 96.8*, WT yeast gro inh -17.6, CHOP inh 32.7 and Arbovirus inh 2.1.
For O=C(c1cccs1)N1CCN(Cc2ccccc2[N+](=O)[O-])CC1 the results were L major viab 76.5*, WT yeast gro inh -5.4, CHOP inh 4.7 and Arbovirus inh -1.2.
Screening Cn1c(=O)c2c(nc(SCC(=O)NCc3ccc4c(c3)OCO4)n2Cc2ccc(Cl)cc2)n(C)c1=O returned L major viab 3.6, WT yeast gro inh 12.7, CHOP inh 21.1 and Arbovirus inh -6.8.
For CC(=O)C(N=Nc1ccccc1)(Sc1nnc(-c2ccccc2)n1-c1ccccc1)C(=O)Nc1ccccc1 (stereo not given) the results were L major viab 78.1*, WT yeast gro inh 27.7, CHOP inh -6.6 and Arbovirus inh -8.0.
`O=C(Nc1ncccn1)C1c2ccccc2Oc2ccccc21` gave L major viab 55.2*, WT yeast gro inh -9.4, CHOP inh 37.8 and Arbovirus inh 0.4.
CCOC(=O)c1sc(/N=C/c2ccc(O)cc2O)cc1C was read as L major viab -4.4, WT yeast gro inh 4.6, CHOP inh 94.4* and Arbovirus inh -8.8.
`Cc1cc(NC(=O)c2sccc2C)n(-c2cccc(Cl)c2)n1` gave L major viab -0.1, WT yeast gro inh 22.8, CHOP inh 51.5 and Arbovirus inh -2.3.
For O=C(COc1cccc(Cl)c1)N/N=C\c1cc2ccccc2nc1Cl the results were L major viab -6.6, WT yeast gro inh 6.5, CHOP inh 77.6* and Arbovirus inh -3.7.
COc1ccc(C(C)=O)cc1CSc1nnc(Nc2ccc(C)cc2C)s1 was read as L major viab 1.3, WT yeast gro inh 61.2*, CHOP inh 22.0 and Arbovirus inh -8.6.
Oc1nc(Nc2ccc(Cl)cc2Cl)sc1/C=C1\C=Nc2ccccc21 was read as L major viab -10.5, WT yeast gro inh 83.0*, CHOP inh 73.2* and Arbovirus inh 10.4.
Screening CCCc1[nH]nc2c1C(c1ccccc1OC)C(C#N)=C(N)O2 (stereo not given) returned L major viab 18.3, WT yeast gro inh 1.7, CHOP inh 21.7 and Arbovirus inh 9.4.
O=C(CSCC(=O)N1CCCCC1)OCC(=O)c1c[nH]c2ccccc12 was read as L major viab -0.4, WT yeast gro inh -10.3, CHOP inh -9.6 and Arbovirus inh 74.6*.
`O=C(Nc1nc(-c2nc3ccccc3s2)cs1)c1ccc(S(=O)(=O)N2CCOCC2)cc1` gave L major viab 52.2*, WT yeast gro inh -4.9 and Arbovirus inh -8.3.
`COc1ccc(C(=O)/C=C/C(=O)N(Cc2ccc(F)cc2)C(C(=O)NC2CCCCC2)c2ccncc2)c(O)c1` (stereo not given) gave L major viab 70.6*, WT yeast gro inh 48.9, CHOP inh 3.6 and Arbovirus inh -19.4.
For Cn1c(SCC(=O)c2c(N)n(C)c(=O)n(C)c2=O)nnc1-c1ccccc1 the results were L major viab 66.2*, WT yeast gro inh -6.7, CHOP inh 10.0 and Arbovirus inh 1.7.
Screening O=C(Nc1nc(-c2ccccc2)ns1)c1ccncc1 returned CHOP inh -18.9.
`O=C(NCc1ccc2c(c1)OCO2)C(=O)Nc1ccccc1` gave L major viab -4.0, WT yeast gro inh 1.0, CHOP inh 11.1 and Arbovirus inh 0.5.
Screening COc1cccc(N2CC(C(=O)Nc3nnc(SCC(=O)Nc4cc(C)on4)s3)CC2=O)c1 (stereo not given) returned L major viab -4.7, WT yeast gro inh -4.5, CHOP inh 20.5 and Arbovirus inh -2.1.
CCN(CC)CCCNC(=O)c1ccc2c(Cl)c3c(nc2c1)CCCC3 was read as L major viab 82.7*, WT yeast gro inh -14.9, CHOP inh 53.2 and Arbovirus inh -0.1.
`COC(=O)C1=C(O)/C(=C\c2sccc2C)N=C1C` gave L major viab 54.2*, WT yeast gro inh 6.2, CHOP inh 9.1 and Arbovirus inh -10.6.
CCCn1c(NC(=O)c2ccc(Br)cc2)nc2ccccc21 was read as L major viab 9.1, WT yeast gro inh 6.7, CHOP inh 83.5* and Arbovirus inh -10.3.
